Results reported in PubChem BioAssay AID1159580 (chemical genetic matrix, 2015).
“And” between values parts separate entries of the source, which are not always exact repeats. Equal values may be shown once. About 2,000 (36%) of roughly 5,500 compounds were called active. About 18% were inconclusive and are not listed. Rule as the data show it: active = normalized growth mostly below about 0.91 (no sharp cut-off); inconclusive = no clear call, values can overlap the other calls; inactive = mostly above about 0.92. The list shows a part of the results.

Experiment: chemical genetic growth profiling, strain panel (AID 1159580);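 also: tested at 20 µM; growth read once vehicle control cultures reached saturation at 30 °C; 1 = growth at the plate median or of vehicle wells; lower values mean less growth of the strain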
Conditions: S. cerevisiae deletion strains, growth OD

Measured: normalized growth

N[C@@H](CCC(=O)N[C@@H](CS)C(=O)NCC(=O)O)C(=O)O
inactive: locus YAL021C, strain ccr4, hits give low values 1 | locus YAL026C, strain drs2, hits give low values 1.04 | locus YAL030W, strain snc1, hits give low values 0.986 | locus YBL061C, strain skt5, hits give low values 1.01 | locus YBR009C, strain hhf1, hits give low values 0.988 | locus YBR021W, strain FUR4, hits give low values 1.05 | locus YBR023C, strain chs3, hits give low values 1.01 | locus YBR171W, strain sec66, hits give low values 0.981 | locus YBR229C, strain ROT2, hits give low values 1.01 | locus YBR231C, strain swc5, hits give low values 0.972 | locus YBR279W, strain paf1, hits give low values 1 | locus YCL011C, strain gbp2, hits give low values 1.01 | locus YCL016C, strain dcc1, hits give low values 1.02 | locus YCL029C, strain bik1, hits give low values 0.998 | locus YCL061C, strain MRC1, hits give low values 0.99 | locus YCL069W, strain vba3, hits give low values 1.01 | locus YCR088W, strain abp1, hits give low values 0.998 | locus YDL005C, strain med2, hits give low values 0.985 | locus YDL035C, strain GPR1, hits give low values 1.01 | locus YDL040C, strain nat1, hits give low values 0.989 | locus YDL074C, strain BRE1, hits give low values 0.987 | locus YDL101C, strain DUN1, hits give low values 0.991 | locus YDL185W, strain tfp1, hits give low values 0.947 | locus YDL192W, strain arf1, hits give low values 0.988 | locus YDR001C, strain nth1, hits give low values 0.993 | locus YDR069C, strain doa4, hits give low values 0.975 | locus YDR101C, strain arx1, hits give low values 0.992 | locus YDR137W, strain rgp1, hits give low values 1.03 | locus YDR159W, strain sac3, hits give low values 0.943 | locus YDR162C, strain NBP2, hits give low values 0.998 | locus YDR195W, strain ref2 0.927 | locus YDR297W, strain sur2, hits give low values 0.984 | locus YDR318W, strain mcm21, hits give low values 0.993 | locus YDR334W, strain swr1, hits give low values 0.998 | locus YDR335W, strain msn5, hits give low values 0.987 | locus YDR388W, hits give low values 0.998 | locus YDR392W, strain spt3, hits give low values 1 | locus YDR502C, strain sam2, hits give low values 0.987 | locus YEL003W, strain gim4, hits give low values 0.992 | locus YEL037C, strain rad23, hits give low values 0.995 | locus YEL061C, strain CIN8 (second series), hits give low values 0.996 | locus YEL061C, strain CIN8, hits give low values 0.991 | locus YER015W, strain faa2, hits give low values 1 | locus YER016W, strain bim1, hits give low values 1.02 | locus YER110C, hits give low values 0.971 | locus YER111C, strain swi4, hits give low values 1.01 | locus YER155C, strain BEM2 (second series), hits give low values 0.963 | locus YER155C, strain BEM2, hits give low values 0.998 | locus YER167W, strain BCK2, hits give low values 1 | locus YFR010W, strain ubp6, hits give low values 1 | locus YGL078C, strain dbp3, hits give low values 0.99 | locus YGL086W, strain mad1, hits give low values 0.987 | locus YGL167C, strain pmr1, hits give low values 0.988 | locus YGL173C, strain kem1, hits give low values 0.977 | locus YGL227W, strain vid30, hits give low values 0.992 | locus YGL240W, strain doc1, hits give low values 0.973 | locus YGL248W, strain PDE1, hits give low values 0.999 | locus YGL253W, strain hxk2, hits give low values 1.02 | locus YGR135W, strain pre9, hits give low values 0.978 | locus YGR252W, strain gcn5, hits give low values 0.995 | locus YHR013C, strain ard1, hits give low values 0.996 | locus YHR027C, strain rpn1, hits give low values 1.01 | locus YHR030C, strain SLT2, hits give low values 0.992 and 0.922 | locus YHR079C, strain IRE1 (second series), hits give low values 0.985 | locus YHR079C, strain IRE1, hits give low values 0.928 | locus YHR094C, strain hxt1, hits give low values 0.996 | locus YHR129C, strain ARP1, hits give low values 1 | locus YHR142W, strain chs7, hits give low values 1.03 | locus YHR200W, strain rpn10, hits give low values 0.981 | locus YIL066C, strain RNR3, hits give low values 1.01 | locus YIL073C, strain SPO22, hits give low values 0.952 | locus YIL125W, strain kgd1, hits give low values 0.996 | locus YIR030C, strain dcg1, hits give low values 0.991 | locus YJL092W, strain hpr5, hits give low values 0.998 | locus YJL095W, strain BCK1 (second series), hits give low values 1.01 | locus YJL095W, strain BCK1, hits give low values 0.97 and 1.03 | locus YJL115W, strain asf1, hits give low values 0.972 | locus YJL129C, strain trk1, hits give low values 0.975 | locus YJL134W, strain LCB3, hits give low values 0.995 | locus YJL154C, strain vps35, hits give low values 0.998 | locus YJL164C, strain tpk1, hits give low values 1.01 | locus YJL166W, strain qcr8, hits give low values 0.973 | locus YJL168C, strain set2, hits give low values 0.994 | locus YJL187C, strain SWE1 (second series), hits give low values 0.987 | locus YJR043C, strain POL32, hits give low values 0.992 | locus YJR066W, strain TOR1, hits give low values 0.923
